Laboratory results published in PubChem BioAssay (NCATS).
Results filed as inconclusive are left out. Active and inactive are the calls of the source. The call rests on the fitted dose curve; in most records, active means well fitted inhibition curve with a large enough effect; inconclusive means small, poorly fitted or top-dose-only effect; inactive means flat fitted curve, though single readings scatter.

What follows are compounds tested on CRL-7250 (assay: Cytotoxic Profiling of Annotated Libraries Using Quantitative High-Throughput Screening (AID 1296008; further: nearly all actives have a fitted effect of over 60% in size)). Conditions: Five cell lines viability, CellTiter-Glo ATP luminescence, 48-72 h; max response: stronger effect = lower value.
Method in brief: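 Cells exposed to compounds for 48 or 72 hr at 37 degrees Celsius. Viability read as ATP-coupled luminescence with CellTiter-Glo after 10 min at room temperature.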
On the % scale 0 is the no-effect control and ±100 the full control effect; potency means the concentration at half of the fitted maximal effect.

| Structure (SMILES) | Potency | max response | outcome |
| --- | --- | --- | --- |
| Nc1ncnc2c1nc(N)n2[C@@H]1O[C@H](CO)[C@@H](O)[C@H]1O | 2590 nM (active) |  |  |
| O=C1C=CC2OC(c3ccccc3)C(O)C2O1 (stereo unspecified) |  | -15.8% (inactive) |  |
| CC1CCCCN1S(=O)(=O)c1ccc(N2CCCC2=O)cc1 (stereo unspecified) |  | -8.63% (inactive) |  |
| COc1cc2ncnc(Nc3ccc(O)cc3)c2cc1OC |  |  | inactive |
| NCc1c[nH]c(=S)n1[C@@H]1CCc2c(F)cc(F)cc2C1 |  |  | inactive |
| C=C1C(=O)OC2C1CCC(=C)C1CC(OC(C)=O)C(=C)C12 (stereo unspecified) | 18400 nM (active) |  |  |
| CC1(C)CC2C(C1)C(C)(O)C13CC1(COC3=O)C2O (stereo unspecified) |  | -28% (inactive) |  |
| COc1cc2ncnc(N3CCC(Oc4cnc5ccccc5n4)C3)c2cc1OC (stereo unspecified) | 6510 nM (active) |  |  |
| C=CC1(C)C=C2CCC3C(C)(C)C(O[C@@H]4O[C@@H](CO)[C@H](O)[C@H]4O)CCC3(C)C2CC1O[C@@H]1O[C@H](C)[C@H](O)[C@H](O)[C@H]1O (stereo partly specified) |  | -0.496% (inactive) |  |
| COc1ccc2[nH]c3c(-c4cccc5ccccc45)nccc3c2c1 | 1160 nM (active) |  |  |
| CN(C)c1ccc2c(c1)OC(N)=C(C#N)C2c1cccc(C(F)(F)F)c1 (stereo unspecified) | 1640 nM (active) |  |  |
